Source: PubChem (National Center for Advancing Translational Sciences (NCATS))
HP1b binding inh – blocks HP1-beta chromodomain binding to methylated histone tails | hit rate 0.56% among 390,000 | P83916 | AID 540317 | AlphaScreen HP1-beta / biotin-H3K9me3 peptide binding | Potency, µM (titrated, usually from 114 µM), for the others: at the top dose activity change, negative = inhibition, actives largely listed as inhibitors; further: nearly all actives have a fitted effect of over 70% in size
Target sequence (P83916 whole entry, looked up): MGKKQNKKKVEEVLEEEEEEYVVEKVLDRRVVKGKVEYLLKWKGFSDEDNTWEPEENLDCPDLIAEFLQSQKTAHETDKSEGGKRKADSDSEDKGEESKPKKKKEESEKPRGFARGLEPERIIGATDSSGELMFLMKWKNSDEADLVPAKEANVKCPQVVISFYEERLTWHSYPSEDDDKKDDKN
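Compound inhibition of the preformed complex between 50 nM HP1-beta and 50 nM biotinylated H3K9me3 peptide was read by AlphaScreen. Buffer was PBS pH 7.4 with 0.01% Tween-20. Incubations ran 30 min at room temperature, with 10 ug/mL donor/acceptor beads.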
Sfp inh – inhibitors of Bacillus subtilis Sfp phosphopantetheinyl transferase; Q9F4F7; Biochemical Sfp PPTase activity, qHTS; Potency, µM, inactives show largest response in the series, negative = inhibition, actives largely listed as inhibitors; hit rate 3.5% among 310,000; AID 1490;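 further: the enzyme is Sfp with the accession as filed and its product quenches rhodamine fluorescence; 0% = enzyme reaction without inhibitor and -100% = no enzyme wells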
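Buffer: 50 mM Hepes-Na pH 7.6, 10 mM MgCl2, 0.01% Nonidet P-40, 0.01% BSA. Enzyme 15 nM, pre-exposed to compound 15 min; substrates then added and fluorescence change tracked over 30 min.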
JMJD2A Tudor – inhibitors of human JMJD2A Tudor domain; O75164; AlphaScreen JMJD2A-Tudor / H3K4me3 peptide binding; Potency, µM (highest dose often 114 µM), inactives show top-dose activity change, negative = inhibition, actives largely listed as inhibitors; hit rate 4.4% among 390,000; further: on the % scale 0 is the no-effect control and ±100 the full control effect; nearly all actives have a fitted effect of over 50% in size
TDP1 block – inhibitors of human tyrosyl-DNA phosphodiesterase TDP1; Potency, µM (highest dose often 130 µM), for inactives: at the top dose activity change, negative = inhibition, usual class: inhibitors; hit rate 0.28% among 350,000; AID 485290; recombinant TDP1, AlphaScreen DNA substrate cleavage; Q9NUW8; further: on the % scale 0 is the no-effect control and ±100 the full control effect; nearly all actives have a fitted effect of over 40% in size
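Recombinant E. coli-expressed Tdp1 (1 nM) preincubated with compound 15 min at RT, then 5'-biotin/3'-phosphotyrosine-FITC DNA substrate (15 nM) added for 5 min. AlphaScreen beads (10 ug/ml) added, 10 min RT; tyrosine-FITC cleavage read as signal loss.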
G9a inh – blocks human histone lysine methyltransferase G9a. Potency, µM (highest dose often 102 µM), for the others: at the top dose activity, negative = inhibition, usual class: inhibitors. Q96KQ7. AID 504332. hit rate 8.8% among 350,000. G9a H3K9 monomethylation, AlphaScreen, 2 h; further: on the % scale 0 is the no-effect control and ±100 the full control effect; nearly all actives have a fitted effect of over 75% in size
Target sequence (Q96KQ7 913-1193 limits assumed): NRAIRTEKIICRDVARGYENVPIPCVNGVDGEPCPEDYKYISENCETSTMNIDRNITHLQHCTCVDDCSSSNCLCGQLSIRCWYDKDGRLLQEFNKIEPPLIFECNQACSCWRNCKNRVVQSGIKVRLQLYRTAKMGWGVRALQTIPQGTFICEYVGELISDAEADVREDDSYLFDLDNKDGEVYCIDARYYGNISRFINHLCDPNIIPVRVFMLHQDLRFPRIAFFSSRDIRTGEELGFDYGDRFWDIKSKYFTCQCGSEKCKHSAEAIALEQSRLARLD
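Methyltransferase reactions run at room temperature for 2 h (20 nM enzyme, 500 nM biotin-H3K9 peptide, 20 uM SAM) after a 15 min compound preincubation; product detected by AlphaScreen beads and anti-H3K9me1 antibody.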
BAZ2B inh – inhibitors of human BAZ2B bromodomain; Potency, µM (titrated, usually from 114 µM), inactives show top-dose activity change, negative = inhibition, actives largely listed as inhibitors; AlphaScreen BAZ2B-H3K14Ac peptide displacement; Q9UIF8; hit rate 4.4% among 360,000; further: on the % scale 0 is the no-effect control and ±100 the full control effect; nearly all actives have a fitted effect of over 60% in size
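BAZ2B 50 nM plus b-H3(5-23)K14Ac 50 nM, PBS pH 7.4/0.01% Tween-20, 30 min RT; compound added (max 110 uM), 30 min RT; streptavidin donor/Ni-chelate acceptor beads 10 ug/mL final, 20 min dark; AlphaScreen read.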
* marks the source's active call; other numbers are inactive results; ? = inconclusive; / = not tested or not shown; [ ] = remark or other dose. In the library only some 12% were active in any assay of this set; here they are far more common. The call rests on the fitted dose curve; in most records, active means well fitted curve in the direction sought with a large enough effect; inconclusive means small, poorly fitted or top-dose-only effect, or another doubt; inactive means no such curve, though single readings can be large; an effect the other way counts as inactive or inconclusive. Potency means the concentration at half of the fitted maximal effect.

SMILES	HP1b binding inh	Sfp inh	JMJD2A Tudor	TDP1 block	G9a inh	BAZ2B inh
O=C(CCC(=O)Nc1ccc(Br)cc1)N/N=C/c1cc([N+](=O)[O-])ccc1O	34.5%	17.0%	-12.6%	4.2%	24.4%	-32.1%
O=C(COC(=O)c1ccc2c(c1)OCCO2)NCCc1ccc(F)cc1	44.3%	/	4.4%	-0.3%	/	/
NCC(=O)N[C@@H](CCCN=C(N)N)C(=O)NCC(=O)N[C@@H](CC(=O)O)C(=O)N[C@@H](CO)C(=O)N1CCC[C@H]1C(=O)O	/	24.9%	/	10.2%	/	/
COc1ccc(NC(=O)Cn2c(=O)n(-c3cccc(C)c3)c(=O)c3c2c2cc(C)ccc2n3C)cc1OC	36.8%	/	1.0%	2.9%	-1.5%[59 µM]	-2.7%
CCOc1ccc2nc(N3CCCC(C(=O)Nc4ccc(Br)c(C)c4)C3)sc2c1 (stereo not given)	4.6%	/	-10.9%	2.0%	-4.4%[59 µM]	0.2%
O=C(O)c1cc(-c2ccc(/C=N/N3C(=O)C4C5C=CC(C6CC56)C4C3=O)o2)ccc1Cl (stereo not given)	25.2%	3.0%	-8.3%[11.4 µM]	?	44.7µM*	79.4µM*
CC1C(=O)C(=O)C=CN1C (stereo not given)	/	44.7µM*	/	/	?	/
CN1CCN(c2cc3c(nn2)Oc2ccccc2N3C)CC1	/	24.6%	/	-11.6%	-23.9%[12.7 µM]	/
CCSc1ncnc2c1sc1nc(-c3ccco3)c3c(c12)CC(C)(C)OC3	/	-33.1%	/	1.0%	/	-2.2%
COc1cc(-n2ccnc2SC)c(Cl)cc1Cl	22.4µM*	16.0%	-8.2%[11.4 µM]	6.7%	2.8%[59 µM]	12.6µM*
CN1CCN(C2=C(Cl)C(=O)N(C3CCCCC3)C2=O)CC1	36.5%	-0.8%	-17.9%	0.0%	39.8µM*	1.0%
O=C(CSc1nnc2n1CCCN2)c1ccc([N+](=O)[O-])cc1	-0.9%	-11.5%	?	/	39.8µM*	-37.7%
CCCCNC(=S)N1CCn2cccc2C1c1ccc(F)cc1 (stereo not given)	-4.9%	13.9%	-16.1%	6.3%	?	-12.2%
Cc1cc2nc(-c3ccc(OCc4ccccc4C)cc3)cc(C(F)(F)F)n2n1	86.4%	/	64.2%	-1.9%	54.4%[59 µM]	17.2%
CN1C(=O)c2ccccc2Sc2ccc(NC(=O)N3CCN(c4cccc(Cl)c4)CC3)cc21	2.1%	/	?	2.9%	-27.2%[59 µM]	?
S=C1NC2=C(CCCC2=C2SCCCS2)C(c2ccccc2)N1 (stereo not given)	17.5%	-12.3%	-2.3%[11.4 µM]	4.9%	0.794µM*	?
O=C(Nc1ccc(Br)cc1)c1cc([N+](=O)[O-])cc([N+](=O)[O-])c1	10.2%	-13.7%	-19.9%	/	/	-36.4%
COc1cc(/C=N\Nc2nncn2N)ccc1OC(C)=O	40.6%	-25.1%	-8.2%	4.5%	70.8µM*	-14.6%
CC1=CC(C)(C)Nc2ccc(OC(=O)CCN3C(=O)c4ccccc4C3=O)cc21	?	12.6%	-18.5%	5.4%	20µM*	35.5µM*
CCc1ccc(C(=O)c2cn(CC(=O)Nc3ccc4c(c3)OCO4)c3ccc(CC)cc3c2=O)cc1	46.6%	/	-18.5%	-1.3%	?	79.4µM*
O=C(/C=C/c1ccccc1)NC(=S)Nc1ccc(N2CCOCC2)cc1	6.4%	-11.3%	-14.5%	2.0%	?	-10.4%
CCN(C(=O)COc1ccccc1C(=O)NCc1ccccc1)C1CCS(=O)(=O)C1 (stereo not given)	22.5%	/	3.8%	0.8%	?	0.2%
O=C(/C(N=Nc1cccc([N+](=O)[O-])c1)=C(/O)c1ccc(Br)cc1)C(F)(F)F	/	12.3%	/	12.6%	39.8µM*	25.1µM*
C/C(CCC(=O)OC[C@@H]1O[C@H](C#Cc2ccccc2)C=C[C@@H]1Oc1ccc(C)cc1)=N/OC[C@@H](O)[C@H]1O[C@H]2OC(C)(C)O[C@H]2[C@@H]1O	/	14.5%	/	6.9%[21 µM]	/	/
Cc1ccc(NS(=O)(=O)c2ccc3c(c2)CCN(C(=O)C(F)(F)F)C3)cc1C	/	/	-14.3%	0.3%	/	/
SMILES	HP1b binding inh	Sfp inh	JMJD2A Tudor	TDP1 block	G9a inh	BAZ2B inh
O=C(Nc1nc2ccccc2s1)c1cnccn1	26.3%	-25.3%	-33.0%	-1.1%	3.55µM*	6.8%
CC(=O)c1ccc(OCCCC(=O)OCC(=O)N2CCN(S(=O)(=O)c3ccc(C)cc3C)CC2)cc1	31.0%	/	-16.3%	/	/	/
S=C(Nc1ccc2c(c1)OCCO2)Nc1ccc2c(c1)OCO2	-1.3%	-12.8%	-28.6%	11.0%	50.1µM*	?
COc1ccc(/C=C/C(=O)c2ccccc2)cc1COc1ccc(F)cc1	50.6%	?	-5.2%	-2.0%	40.7%	-3.0%[57.1 µM]
O=C(NCc1ccncc1)c1ccccc1Nc1ccc(SC(F)F)cc1	13.6%	-1.1%	-30.8%	/	44.7µM*	-33.5%
CN(C)CCNC(=O)COc1cccc(Cl)c1	2.8%	-10.5%	-5.5%[57.1 µM]	6.9%	22.4µM*	?
CC(C)(C)Cc1nnc(NC(=O)Cc2ccc([N+](=O)[O-])cc2)s1	?	39.8µM*	?	6.9%	10µM*	3.0%
CCN(CCNC(=O)C1CCN(S(=O)(=O)CC)CC1)c1ccccc1	12.9%	2.1%	-18.8%	1.1%	?	4.8%
O=C1NC(=Nc2ccc(F)cc2)CS1	-13.7%	56.2µM*	-21.2%	-1.2%	31.6µM*	-10.9%
O=[N+]([O-])c1cccc(N=Cc2ccccc2)c1	22.2%	/	-15.2%	/	/	/
COc1ccc(/C=C/C(=O)O)cc1S(=O)(=O)Nc1ccc2c(c1)OCO2	59.8%	17.6%	-15.4%[11.4 µM]	/	-7.1%	-4.4%
CC(=O)N1CCN(c2ccc(NS(=O)(=O)c3ccc4c(c3)CC(=O)N4)cc2)CC1	/	/	126µM*	/	/	/
COc1ccc(NC(=O)CSc2nnc(Cn3cnc4ccccc43)o2)cc1	33.5%	26.6%	-5.2%	1.1%	-2.3%	5.8%
O=C1ON=C(c2ccc(Cl)c([N+](=O)[O-])c2)/C1=C/c1cccc([N+](=O)[O-])c1O	6.9%	/	20µM*	-4.5%	?	5.7%
O=C(N1CCCCC1)C1(S(=O)(=O)c2ccccc2)CC=CC1	44.1%	9.2%	-6.4%	/	/	5.5%
Cc1cc(C(=O)NC2CCC(O)CC2)c(C)o1 (stereo not given)	17.5%	/	-22.6%	-0.5%	/	/
Cc1occc1C(=O)NCc1ccccc1	38.6%	-3.5%	-10.0%	1.9%	9.5%[0.0925 µM]	-15.7%
COc1ccccc1CNC(=O)CCCn1c(=O)c2ccccc2n(CC(=O)Nc2c(C)cc(C)cc2C)c1=O	68.2%	/	3.1%	3.6%	3.6%[59 µM]	19.3%
CCn1c2ccccc2c2cc(NC(=O)c3ccc(Br)o3)ccc21	?	11.2µM*	20µM*	-1.5%	11.2µM*	?
